Results from publication PMC5540273 (PLoS ONE, 2017).

System: MST4
Conditions: concentration: 1 μM, replicates: in singlicate; n = 1
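Further: KINOMEscan kinase panel screen.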

| SMILES | %Inh [%] |
| --- | --- |
| COc1ccc(Nc2nccc(N3CCC(NC(=O)C(C)c4ccc(Cl)cc4)CC3)n2)cc1 (stereo not drawn) [GSK1379812] | 0 |
| CCc1ccc(-c2ccc3c(c2)-c2n[nH]cc2S(=O)(=O)N3C)cc1 | 0 |
| CC(=O)c1c(C)c2cnc(Nc3ccc(N4CCNCC4)cn3)nc2n(C2CCCC2)c1=O | 0 |
| Cn1cncc1C(=O)NC1CCN(c2ccnc(Nc3ccc(F)cc3)n2)C1 (stereo not drawn) [GSK1379717] | 0 |
| CNc1cc(-c2ccc3c(N)n[nH]c3c2)nc(N)n1 [GSK2224810] | 0 |
| CN1c2ccc(-c3ccc(C(N)=O)cc3)cc2-c2[nH]ncc2S1(=O)=O | 2 |
| COc1ccc(-c2coc3ccc(-c4nnc(C)o4)cc23)cc1 | 0 |
| Cc1ccc(NC(=O)Nc2ccccc2F)cc1-c1ccc(C(=O)Nc2ccncc2)cc1 [GSK1398477] | 0 |
| O=C(Nc1n[nH]c2nc(-c3ccco3)c(Br)cc12)C1CCN(Cc2ccccc2)C1.O=C(O)[C@H](O)[C@@H](O)C(=O)O (stereo not drawn) [SB-742034] | 9 |
| FC(F)(F)c1ccccc1-c1cc(-c2c[nH]nc2-c2ccccn2)ccn1 [GW679396] | 0 |
| COc1nccc(-c2c(-c3ccc(F)cc3)ncn2CCCN2CCOCC2)n1 [SB-282852] | 0 |
| COc1cccc(CNC(=O)NC2CCN(c3ccnc(Nc4ccc(F)cc4)n3)C2)c1 (stereo not drawn) [GSK1379723] | 0 |
| COC(=O)C(NC(=O)NC1CCN(c2ccnc(Nc3ccc(F)cc3)n2)C1)c1ccccc1 (stereo not drawn) [GSK1379712] | 0 |
| CNCc1ccc2nc(NC(=O)c3ccc(C(C)(C)C)cc3)cn2c1 | 24 |
| Cc1ccc(NC(=O)Nc2ccc(Cl)cc2)cc1-c1ccc(C(=O)Nc2ccncc2)cc1 [GSK1398472] | 0 |
| Cn1cncc1-c1cc2c(Nc3ccc(OCc4ccccc4)cc3)ncnc2cn1 [GW281179] | 0 |
| Fc1ccc(-c2nc3n(c2-c2ccncc2)CCS3)cc1 [GI98581] | 0 |
| COc1ccc(CSc2nnc(-c3ccc4ncsc4c3)o2)cc1C(F)(F)F | 0 |

| SMILES | %Inh [%] |
| --- | --- |
| Cc1ccc(NC(=O)Nc2ccccc2)cc1-c1ccc(C(=O)Nc2ccncc2)cc1 [GSK1398471] | 0 |
| COc1ccc2cc(-c3nc(-c4ccccc4C(C)C)[nH]c3-c3ccncc3)ccc2c1 [SB-660566] | 0 |
| O=C1NC(=O)C(c2ccc(Cl)cc2)=C1Nc1cccc(Cl)c1 [SB-317651] | 0 |
| CC(C)c1cc(-c2ccc3c(N)n[nH]c3c2)nc(N)n1 [GSK2250882] | 0 |
| Cc1c(Cn2c3ccccc3n3c(=O)cc(N4CCOCC4)nc23)cccc1C(F)(F)F [GSK2306394] | 0 |
| COC(=O)C(Cc1ccccc1)NC(=O)NC1CCN(c2ccnc(Nc3ccc(F)cc3)n2)C1 (stereo not drawn) [GSK1379714] | 0 |
| CS(=O)(=O)Cc1ccc(Nc2nccc(-c3c(-c4cccc(NC(=O)C5CCCCC5)c4)nn4ncccc34)n2)cc1 [GSK350559] | 23 |
| Nc1nccc(-c2c(-c3ccc(F)cc3)ncn2C2CCN(Cc3ccccc3)CC2)n1 [SB-219980] | 0 |
| CC(C)c1ccc(O)cc1Nc1ccnc2ccc(C(F)(F)F)cc12 [GW482059] | 0 |
| CNc1nc(-c2ccc3c(N)n[nH]c3c2)cc(N2C[C@@H](C(=O)NC3CCCCC3)OC[C@H]2C)n1 [GSK2375584] | 0 |
| CCn1c(-c2ccccc2)nc2cnccc21 [SB-733416] | 0 |
| CCCCc1nn2ncccc2c1-c1ccnc(NC2CC2)n1 [GW684374] | 0 |
| Nc1cccc(-c2ccc3c(N)n[nH]c3c2)n1 [GSK2192730] | 0 |
| CS(=O)(=O)CCNCc1nc(-c2ccc3ncnc(Nc4ccc(OCc5ccccc5)c(Cl)c4)c3c2)cs1.Cl [GW582764] | 0 |
| COc1cccc(NC(=O)Nc2ccc(C)c(-c3ccc(C(=O)Nc4ccncc4)cc3)c2)c1 [GSK1398474] | 0 |
| CC[C@@H]1CO[C@H](C(=O)Nc2ccccc2)CN1c1cc(-c2ccc3c(N)n[nH]c3c2)nc(NC)n1 [GSK2376236] | 0 |
| COc1ccc(CSc2nnc(-c3ccc4nccn4c3)o2)cc1C(F)(F)F | 7 |
| Nc1ncnc2occ(-c3ccc4c(c3)CCN4C(=O)Cc3cc(F)ccc3F)c12 [GSK2645446] | 0 |
